Assay outcomes from PubChem BioAssay.
Hits are enriched below; roughly 2.3% of the tested compounds scored in any of these assays.
MITF TRPM1 inh: inhibitors of MITF-dependent TRPM1 promoter reporter, primary screen, cell-based, SK-MEL-5, single point, luciferase | AID 488899, 2010 | inhibition, % at 12.5 µM | 330,000 compounds, 0.83% hits | SK-MEL-5 TRPM1 promoter luciferase, 24 h;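 active means mean inhibition across replicates of 60% or more, whatever share of single replicates reaches that level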
Gli-Sufu antag: Gli-Sufu pathway antagonists, primary screen, luciferase luminescence, Sufu-KO-LIGHT cells, uHTS; AID 588413, 2011; 340,000 compounds, 0.74% hits; inhibition, % at 5 µM; Sufu-KO-LIGHT fibroblasts, Gli luciferase reporter luminescence;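 active means inhibition above about 55%, limit read from the data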;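 further: 0% = DMSO-treated cells and 100% = wells with medium but no cells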
Jurkat NFkB inh: inhibitors of induced NF-kB luciferase reporter, primary screen, TCR NF-kB activation inhibitor project, cell-based, luminescence, uHTS. Jurkat, PMA/ionomycin-induced NF-kB luciferase reporter. inhibition, % at 4 µM. 330,000 compounds, 0.53% hits. AID 435003, 2010; in the data active means inhibition above about 50%
697 NFkB inh: inhibitors of PMA/ionomycin-induced NF-kB reporter, 697 cells, primary screen, B-cell NF-kB inhibitor project, cell-based, luminescence, uHTS; inhibition, % at 4 µM; 697 B-cell NF-kB luciferase reporter, 16 h; 330,000 compounds, 0.33% hits; AID 435022, 2010; in the data active means inhibition above about 35%
EBV LMP1 NFkB: EBV LMP1-driven NF-kappaB luciferase reporter inhibitors, primary screen, cell-based, luminescence, single point | LMP1-induced NF-kappaB luciferase reporter cells | inhibition, % at 12.5 µM | 350,000 compounds, 0.69% hits | AID 504558, 2011; in the data active means inhibition above about 41%;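 further: 0% = neutral control wells and 100% = reference inhibitor control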
Shn3 inh set2: reduction of Shn3 3'UTR firefly luciferase signal, primary screen, Schnurri-3 inhibitor project, cell-based, Clone20 osteoblasts, set 2 | inhibition, % at 12.5 µM | 360,000 compounds, 0.52% hits | Clone20 osteoblast Shn3 3'UTR firefly luciferase, 24 h | AID 588674, 2011;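 active means mean inhibition of at least 75% with every replicate also reaching 75%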;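 further: 0% = median of neutral control wells and 100% = pilot-screen positive control compound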
Jurkat NFkB conf: PMA/ionomycin-induced NF-kB reporter inhibitors, Jurkat retest, confirmation, T-cell NF-kB inhibitor project, cell-based, luminescence, single concentration | shares compounds with Jurkat NFkB inh | Jurkat NF-kB luciferase, 16 h | inhibition, % at 4 µM | 2,700 compounds, 27% hits | AID 435020, 2010;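 active means inhibition reaching about 45% at 4 µM in either replicate, limit read from the data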;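 further: plate controls were PMA/ionomycin stimulated DMSO wells for no effect and unstimulated DMSO wells for full effect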
Starred values were filed as active, the others as inactive; u = inconclusive; x = not tested or not shown.

SMILES	MITF TRPM1 inh	Gli-Sufu antag	Jurkat NFkB inh	697 NFkB inh	EBV LMP1 NFkB	Shn3 inh set2	Jurkat NFkB conf
CCCCS(=O)(=O)/C=C\C=C/S(=O)(=O)CCCC	104*	34	90*	-131	92*	96*	63*
COc1ccc2cc(C3=CCCCC3)ncc2c1	-28	-93	-198	-220	-28	-79	-115
CC(=O)c1ccc(N2CCN(c3ncc(C(F)(F)F)cc3Cl)CC2)cc1	-11	-1	21	-13	8	68	x
CCOC(=O)c1cnc2c(ccc3ccccc32)c1N	-61	-85	-166	-120	-77	-68	-117
CCCC(=O)Nc1nc2ccc(OC)cc2s1	-62	-73	-75	-113	-30	-76	x
CC(=O)N1c2ccc(S(=O)(=O)NC(CC(=O)O)c3ccc(Br)cc3)cc2CC1C (stereo not drawn)	5	-13	3	7	-2	-12	x
CSc1ccc(CN2CCN(C(=O)c3ccc([N+](=O)[O-])cc3)CC2)cc1	24	-9	53*	-27	16	22	32
COc1ccc(Cn2c(=O)[nH]c3cc(C(=O)NCCCN4CCCC4)ccc3c2=O)cc1	-9	14	-9	-12	-12	-5	x
O=C(/C=C\c1ccco1)Nc1cc([N+](=O)[O-])ccc1F	56	23	68*	-31	7	-4	17
COc1ccc(O)c(/C=N/N2CCCCC2)c1	-53	-55	-67	-92	-33	-31	x
COc1ccc(-c2coc3cc4oc(=O)cc(-c5ccccc5)c4cc23)cc1F	28	14	67*	-10	16	-3	29
O=C(/C=C/c1ccc(O)c(O)c1)OCCc1ccccc1	-71	50	55*	-71	-22	95*	4
Cc1ccc(N/C(N)=N/c2nc(C)cc(N3CCCCC3)n2)c(C)c1	24	85*	89*	-78	15	96*	16
O=C(Nc1ccc(NC(=O)c2cccc([N+](=O)[O-])c2)cc1)c1cccc([N+](=O)[O-])c1	1	30	-20	-17	4	3	x
CC(=O)c1ccc(Nc2nc(N3CCOCC3)nc(N3CCOCC3)n2)cc1	-27	-3	-18	14	-6	-14	x
Cc1ccnc(NC(=O)c2sc3cc(Cl)ccc3c2Cl)c1	-26	-69	-165	-146	-11	-78	-56
Cc1cnc(C(=O)Nc2ccc(N3CCN(C(=O)OC(C)(C)C)CC3)cc2)cn1	49	12	64*	-70	11	40	33
O=C(Nc1ccc(-c2nc3cccnc3s2)cc1)c1ccco1	x	-113	-186	-194	-4	-18	-64
COC(=O)N/N=C/c1cn(CCOc2cccc(OC)c2)c2ccccc12	11	6	14	16	3	9	x
Cc1cccc(N2CCN(C(=O)c3ccc(S(=O)(=O)N(C)c4ccccc4)cc3)CC2)c1C	18	-3	58*	-39	8	16	40
C/C(=N\NC(=O)c1ccc(OC2OCCOC2Oc2ccc(C(=O)N/N=C(\C)c3ccncc3)cc2)cc1)c1ccncc1 (stereo not drawn)	13	-2	52*	-47	-9	10	8
CCOC(=O)c1[nH]c(C)c(C(=O)c2cc(F)ccc2F)c1C	14	46	77*	14	6	-9	43
O=C(c1ccc(S(=O)(=O)Cc2ccccc2F)c([N+](=O)[O-])c1)N1CCCC1	18	10	15	34	9	-3	x
COc1cccc(-c2cc(C(=O)Nc3cccc(O)c3)no2)c1	-17	-63	-162	1	-7	14	-133
O=C(NCc1ccccc1)c1c(Cl)nc(Cl)c(Cl)c1Cl	77*	1	51*	6	81*	-4	13
SMILES	MITF TRPM1 inh	Gli-Sufu antag	Jurkat NFkB inh	697 NFkB inh	EBV LMP1 NFkB	Shn3 inh set2	Jurkat NFkB conf
Cc1ncc(C[n+]2csc(CCOC(=O)CC34CC5CC(CC(C5)C3)C4)c2C)c(N)n1	-10	21	-27	-64	-2	-12	x
COc1cc(/C=C/c2onc(C)c2[N+](=O)[O-])cc(OC)c1OC	-5	18	21	6	19	-127	x
COCCCNC(=O)C(=O)Nc1ccc2c(c1)N(S(=O)(=O)c1cccs1)CCC2	28	20	62*	-3	-2	23	57*
Cc1ccc(S(=O)(=O)N2CCOCC2)cc1C(=O)N1CCN(S(=O)(=O)c2cccc(F)c2)CC1	6	-5	-4	6	-3	7	x
Nc1c(C(=O)NCc2ccc3c(c2)OCO3)nnn1Cc1cccc(F)c1	7	-2	0	12	1	-18	x
CCN(CC)c1ccc(NC(=O)c2cc(OC)cc(OC)c2)c(C)c1	-3	46	60*	-28	3	13	43
O=C(Nc1ccc(S(=O)(=O)Nc2ccccc2)cc1)c1ccc(CN2CCOCC2)cc1	33	25	64*	14	-7	72	65*
Cc1ccc(NC(=O)CSc2nc3ccccc3nc2N2CCOCC2)c(C)c1	-1	0	-8	-4	-31	3	x
O=C(N/N=C\c1cc2c(cc1Cl)OCO2)c1cccnc1	-15	-15	-2	-13	-7	-3	x
C(=N\n1cnnc1)/c1ccc(OCc2ccccc2)cc1	-51	5	-14	16	-2	-25	x
CCN(CC)S(=O)(=O)c1ccc(N/N=C/c2cc(OC)ccc2O)nc1	u	47	52*	-57	46*	80	-3
COc1ccc(N(CC(=O)NCc2ccncc2)S(=O)(=O)c2ccccc2[N+](=O)[O-])c(OC)c1	-11	2	3	9	2	4	x
COc1ccccc1N1CCN(C(=O)c2oc3ccc(Br)cc3c2C)CC1	24	-4	66*	-25	15	-4	6
COc1cccc(NC(=O)C(=S)NC2CCCCC2)c1	-79	-121	-220	-164	-77	-18	-91
COc1cccc(C(NC(C)=O)c2nc(-c3cccnc3)cs2)c1 (stereo not drawn)	x	x	x	x	x	-24	x
COc1ccc(-c2csc(-c3cccs3)n2)c(OC)c1	-40	-111	-186	-119	-76	-22	-131
N#C/C(=N\Nc1ccccc1[N+](=O)[O-])C(=N)N1CCCCC1	-51	-104	-184	-119	-30	-83	-75
Oc1ccc(F)cc1-c1cc(-c2ccc3c(c2)OCCO3)n[nH]1	-73	-5	-160	-224	-71	-25	-129
